Source: PubChem
Mtb BioA inh: blocks M. tuberculosis BioA enzyme activity; inhibition, % at 9.99 µM; AID 602481; purified M. tuberculosis BioA enzyme, plate reader; hit rate 0.096% among 360,000; in the data active = inhibition above about 40%
CCHFV vOTU inh: blocks the CCHF virus ovarian tumor domain protease; CCHFV vOTU protease, Pep-AMC fluorescence; inhibition, % at 11.5 µM; hit rate 0.55% among 370,000; in the data active = inhibition above about 30%; note: 0% = vehicle wells with enzyme and 100% = no enzyme wells
Mtb bLac sens: beta-lactam sensitization of Mtb H37Rv; AID 434955; M. tuberculosis H37Rv growth with meropenem, percent inhibition; inhibition, % at 25 µM; hit rate 0.27% among 330,000;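 note: growth measured after seven days incubation then overnight dye step; 0% = bacteria only wells and 100% = bacteria with antibiotic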
Y pestis TopoI: blocks Yersinia pestis topoisomerase I activity. Y. pestis Topo-I cleavage product accumulation, plate reader. activity, % at 10 µM. hit rate 0.064% among 360,000. AID 504884; in the data active = activity above about 50%, passing the limit was not always enough
RecA splice inh: blocks M. tuberculosis RecA intein splicing; hit rate 0.75% among 290,000; cell-free RecA intein splicing, fluorescence; inhibition, % (no concentration beside the values); P9WHJ3; in the data active = inhibition above about 30%;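 note: 0% = vehicle wells and 100% = reference inhibitor control wells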
Target sequence (P9WHJ3 whole entry, looked up, canonical isoform): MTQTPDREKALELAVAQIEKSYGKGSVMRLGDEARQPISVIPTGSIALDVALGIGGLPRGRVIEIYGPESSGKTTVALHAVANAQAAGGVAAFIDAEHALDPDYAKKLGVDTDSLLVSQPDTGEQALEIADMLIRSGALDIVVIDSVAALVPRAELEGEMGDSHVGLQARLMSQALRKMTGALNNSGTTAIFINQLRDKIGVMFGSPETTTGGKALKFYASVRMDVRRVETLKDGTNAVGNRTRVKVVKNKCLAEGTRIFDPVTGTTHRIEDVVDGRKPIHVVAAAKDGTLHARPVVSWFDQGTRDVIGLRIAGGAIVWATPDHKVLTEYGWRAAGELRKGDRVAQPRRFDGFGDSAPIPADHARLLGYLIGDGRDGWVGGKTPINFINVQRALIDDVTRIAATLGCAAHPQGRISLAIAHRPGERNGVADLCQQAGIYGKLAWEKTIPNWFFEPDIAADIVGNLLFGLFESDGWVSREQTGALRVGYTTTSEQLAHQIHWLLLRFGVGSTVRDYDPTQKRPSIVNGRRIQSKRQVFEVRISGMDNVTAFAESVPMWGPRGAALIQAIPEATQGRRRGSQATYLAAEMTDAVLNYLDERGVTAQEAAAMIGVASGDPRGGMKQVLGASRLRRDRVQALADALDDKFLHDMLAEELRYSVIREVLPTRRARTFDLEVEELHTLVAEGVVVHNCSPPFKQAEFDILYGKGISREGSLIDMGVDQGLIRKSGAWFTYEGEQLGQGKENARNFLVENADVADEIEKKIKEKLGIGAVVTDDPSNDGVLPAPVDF
BJeLR lethal: kills HRASV12-expressing BJeLR cells | BJeLR (HRASV12) viability, CellTiter-Glo ATP luminescence, 48 h | inhibition, % (test concentration not listed) | hit rate 0.17% among 300,000; in the data active = inhibition above about 50%
GFP chromophore: counter-screen: blocks GFP chromophore formation | shares compounds with RecA splice inh | cell-free GFP chromophore formation, fluorescence | EC50, µM | hit rate 83% among 2,100
An asterisk follows results filed as active; . = no result shown. Most compounds without a hit are left out; they make up all but 1.1% or so of the library. Unless noted, the rule behind the calls is not given here.

SMILES	Mtb BioA inh	CCHFV vOTU inh	Mtb bLac sens	Y pestis TopoI	RecA splice inh	BJeLR lethal	GFP chromophore
C/C(CC(=O)Nc1cc(C)ccn1)=N\NC(=O)C(=O)NC(C)C	.	-14.4	-6.7	7.8	63.6*	-3.6	39.2*
CC1=NN(c2ccccc2)C(=O)/C1=C/c1cccs1	.	16.0	-10.2	-13.8	85.4*	11.7	6.01*
Cc1cccc(S(=O)(=O)N2CC[C@@H]3[C@H](CO)Nc4ccc(C#Cc5cccc(F)c5)cc4[C@@H]32)c1	1.0	.	.	.	.	.	.
Cc1ccc(/C=C2\NC(=S)NC2=O)cc1[N+](=O)[O-]	.	-8.0	3.2	-2.8	2.5	5.1	.
Cn1c(=O)[nH]c(=O)c2c1nc(N1CCNCC1)n2Cc1ccccc1Cl	0.2	-4.8	4.3	-5.4	-0.3	-7.2	.
Cc1ccc2nc(N3CCN(c4cccc(C)c4C)CC3)c3nnnn3c2c1	.	-7.3	-8.2	-2.8	1.9	-2.7	.
CN(C)CCN=Cc1c(O)n(Cc2ccc3c(c2)OCO3)c(=O)c2ccccc12	.	-11.2	2.8	1.1	3.3	4.6	.
Cc1ccc(C(c2c(C)[nH][nH]c2=O)c2c(C)[nH][nH]c2=O)cc1[N+](=O)[O-]	1.4	-17.0	-1.0	0.5	99.1*	3.9	0.495*
Cc1[nH]nc2c1C(c1ccc(Cl)cc1)C(C#N)=C(N)O2 (stereo unspecified)	-0.5	-6.5	-1.3	-9.2	75.5*	-2.8	28.9*
CCCCn1[nH]c(-c2ccccc2)cc1=O	.	4.4	8.9	2.1	97.3*	2.6	2.82*
COc1ccc(S(=O)(=O)Nc2ccc3c(c2)CC(=O)N([C@H](C)CO)C[C@H](C)[C@H](CN(C)Cc2ccncc2)O3)cc1	0.3	.	.	.	.	.	.
N=c1n(Cc2ccc(Cl)cc2)c2ccccc2n1CC(O)COc1ccccc1 (stereo unspecified)	13.9	16.4	90.3	-6.5	13.5	10.4	.
CCOc1cc(C(c2c(C)[nH][nH]c2=O)c2c(C)[nH][nH]c2=O)cc([N+](=O)[O-])c1O	-1.1	22.2	7.7	-10.6	97.4*	-8.2	0.452*
C[C@H]1CN([C@@H](C)CO)C(=O)c2cc(C#Cc3cccnc3)cnc2O[C@H]1CN(C)C(=O)CN(C)C	0.5	.	.	.	.	.	.
O=C1C(C2=C(O)c3ccccc3C2=O)=Nc2ccccc21	-0.6	10.8	-12.4	-14.3	47.4*	-21.2	1.83*
CCC1=Nc2cc(C(=O)NCCN3CCCC3)ccc2Sc2ccccc21	-2.4	13.9	-2.3	-14.4	37.5*	2.0	>38
Cc1nn(Cc2ccccc2)c2c1C(c1ccc(Cl)cc1)C(C#N)=C(N)O2 (stereo unspecified)	-0.7	19.9	3.3	-3.3	59.9*	9.4	16.2*
Cc1noc(C)c1NC(=O)N[C@@H]1CC[C@H](CC(=O)N2CCN(C)CC2)O[C@@H]1CO	-3.2	.	.	.	.	.	.
N#CC(C#N)=C(C#N)c1ccc(Nc2ccccc2)cc1	-1.3	-2.5	11.4	-5.5	51.9*	-3.4	4.56*
CCOc1ccccc1Oc1coc2cc(OC(=O)c3ccco3)ccc2c1=O	-1.7	-33.0	4.5	2.1	33.3*	-6.5	>38
COc1cc(NC2CCCCC2O)c2nc(-c3ccc(Cl)cc3)ccc2c1 (stereo unspecified)	-0.4	24.3	20.6	4.9	51.2*	4.6	0.179*
C[C@H](CO)N1C[C@H](C)[C@H](CN(C)S(=O)(=O)c2ccc(Cl)cc2)OCCCC[C@H](C)Oc2ccc(NC(=O)NC3CCCCC3)cc2C1=O	-0.7	.	.	.	.	.	.
Clc1ccc(CSC(Cn2ccnc2)c2ccc(Cl)cc2Cl)cc1 (stereo unspecified)	7.7	0.7	94.6	57.3*	41.7*	-0.2	23.1*
CC(=O)C1=C(c2ccc(Br)cc2)C(=O)c2ccccc2C1=O	7.9	22.8	97.8	-0.5	58.2*	28.6	3.14*
COc1ccccc1-c1cc(C(F)(F)F)nc(S(C)(=O)=O)n1	-0.5	3.1	1.0	-1.1	50.2*	-9.7	31.2*
SMILES	Mtb BioA inh	CCHFV vOTU inh	Mtb bLac sens	Y pestis TopoI	RecA splice inh	BJeLR lethal	GFP chromophore
CC(C)=CCC[C@H](C)CC1Cc2[nH]c(=S)[nH]c(=O)c2C(c2ccc(F)cc2)O1 (stereo partly specified)	26.0	-0.5	.	.	.	.	.
COc1ccc(NC(=O)N(C)C[C@@H]2Oc3ccc(NC(=O)Cc4cn(C)c5ccccc45)cc3C(=O)N([C@@H](C)CO)C[C@H]2C)cc1	0.6	.	.	.	.	.	.
O=c1[nH]c(O)c(N=Nc2cc([N+](=O)[O-])ccc2O)c(=O)[nH]1	.	25.3	-6.9	-11.3	73.1*	2.6	12*
CCC(=O)N1C[C@@H](C)[C@@H](OC)CN(C)C(=O)c2ccc(NC(=O)c3cc(C)on3)cc2OC[C@@H]1C	0.0	.	.	.	.	.	.
CCC(=O)Nc1c(C)nn(C(=O)CC)c1C	-0.5	0.2	-1.5	-0.8	56.6*	-7.8	>38
CCCCCC(=O)O[C@]1(C(C)=O)CC[C@H]2[C@@H]3CCC4=CC(=O)CC[C@]4(C)[C@H]3CC[C@@]21C	0.9	17.0	11.6	14.3	32.9*	10.4	>38
C/C(=C\c1ccco1)C1C(C#N)=C(N)Oc2n[nH]c(-c3ccccc3)c21 (stereo unspecified)	-1.4	3.1	-0.7	-10.8	76.6*	1.5	17.7*
CCN(CC)CCN1C(=O)C(O)=C(C(C)=O)C1c1ccccc1[N+](=O)[O-] (stereo unspecified)	-0.5	16.8	3.1	-2.4	76.7*	0.5	7.79*
CC(=O)C1=C(c2ccccc2)OC(N)=C(C#N)C1c1ccc(O)cc1 (stereo unspecified)	.	9.1	-2.7	-4.2	-0.7	2.8	.
CCN1C(=O)/C(=C/C=C2/SCCN2C)SC1=S	-1.6	8.6	5.2	-9.7	-0.5	11.1	.
CC(C)C[C@@H](CN1CCC[C@@H]1CN1C(=S)NC[C@@H]1Cc1ccc(O)cc1)N1C[C@H](Cc2ccc(O)cc2)N(CC2CCCCC2)C1=S	-5.8	16.9	.	.	.	.	.
C[C@@H]1CCCCO[C@@H](CN(C)C(=O)c2ccccc2)[C@@H](C)CN([C@@H](C)CO)C(=O)c2cc(NC(=O)c3ccccc3)ccc2O1	-1.0	.	.	.	.	.	.
Cc1cccn2c(CNCC3(c4ccccc4)CCCC3)c(C(=O)N3CCOCC3)nc12	.	9.3	-3.3	29.9	1.6	-2.7	>38
CCCc1c(C(=O)NNc2cccc(Cl)c2)cnn1-c1ccccc1	.	0.7	93.3	2.0	32.2*	-3.6	>38
COc1ccc(C(=O)c2c(C(F)(F)F)oc3c2C(=O)c2ccccc2C3=O)cc1	.	.	67.5	-7.3	86.8*	2.7	0.132*
O=C(C/C=N/OCc1ccc(Cl)cc1Cl)c1ccc(Cl)cc1	0.5	0.8	13.2	11.7	7.5	8.3	.
C[C@H]1CN([C@@H](C)CO)C(=O)c2cc(N(C)C)ccc2O[C@@H]1CN(C)S(=O)(=O)c1cn(C)cn1	-0.6	.	.	.	.	.	.
CN1C(=O)c2cc(NC(=O)c3cccs3)ccc2OC[C@@H]2O[C@@H](CC(=O)O)CC[C@H]21	11.2	.	.	.	.	.	.
CCc1ccc2c(c1)C(NC(C)=O)C(=O)N2CCN1CCOCC1 (stereo unspecified)	-0.9	17.7	1.6	-2.5	49.3*	-1.9	>38
O=C(Cc1ccccc1)N1C[C@@H]2[C@H](c3ccccc31)[C@H](CO)N2C(=O)C1CCCCC1	2.3	.	.	.	.	.	.
COc1ccccc1N1CCN(C(=O)C2CC2)CC1	1.3	-9.2	6.2	5.4	-0.4	-4.1	.
Cc1ccc2nc(Cc3ccc(N)cc3)[nH]c2c1	-1.3	8.6	-5.0	-2.9	-1.2	-3.5	.
Cc1ccc(SC2=C(Sc3ccc(C)cc3)C(=O)c3ccccc3C2=O)cc1	-1.1	-1.1	-2.1	-30.9	12.5	10.2	.
